Test results reported in the supplement of paper PMC10849652.
The full data set covers some 8,800 targets. This sample favours those with a hit. About 0.5% of all pairs of compound and target were hits.

Columns and labels:
Assay in all cases: log2 fold change, soluble protein after heating vs DMSO (PISA); higher = thermal stabilisation; K562 lysate, 10 uM; active = over 0.2 and 3.5 SD of the protein, either way, in both replicates (recomputed)
lapatinib = compound: CS(=O)(=O)CCNCc1ccc(-c2ccc3ncnc(Nc4ccc(OCc5cccc(F)c5)c(Cl)c4)c3c2)o1 [lapatinib]
How it was run: (§1)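 K562 pellets were dounce-homogenised in PBS pH 7.4 containing 1 mM MgCl2, and the crude extract, at 1 mg/mL protein, was exposed to 10 μM compound for 30 min. Aliquots were heated for 3 min across 48°C-58°C, pooled, brought to 0.5% NP-40 at 4°C and spun at 21,000xg for 90 min, with the supernatant taken as soluble protein. TMTpro 16plex LC-MS/MS with equalised channel sums quantified that protein. Values are log-two fold changes in thermal stability relative to solvent controls, taken from duplicates.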

pictilisib = compound: CS(=O)(=O)N1CCN(Cc2cc3nc(-c4cccc5[nH]ncc45)nc(N4CCOCC4)c3s2)CC1 [pictilisib]
How it was run: as §1

crizotinib = compound: C[C@@H](Oc1cc(-c2cnn(C3CCNCC3)c2)cnc1N)c1c(Cl)ccc(F)c1Cl [crizotinib]
How it was run: as §1

[1] = compound: C[C@H](C1=CC=C(C=C1)C(=O)NC2=C3C=CNC3=NC=C2)N
How it was run: as §1

duvelisib = compound: C[C@H](Nc1ncnc2nc[nH]c12)c1cc2cccc(Cl)c2c(=O)n1-c1ccccc1 [duvelisib]
How it was run: as §1

gandotinib = compound: Cc1cc(Nc2cc(CN3CCOCC3)c3nc(C)c(Cc4ccc(Cl)cc4F)n3n2)n[nH]1 [gandotinib]
How it was run: as §1

tozasertib = compound: Cc1cc(Nc2cc(N3CCN(C)CC3)nc(Sc3ccc(NC(=O)C4CC4)cc3)n2)n[nH]1 [tozasertib]
How it was run: as §1

doramapimod = compound: Cc1ccc(-n2nc(C(C)(C)C)cc2NC(=O)Nc2ccc(OCCN3CCOCC3)c3ccccc23)cc1 [doramapimod]
How it was run: as §1

bafetinib = compound: Cc1ccc(NC(=O)c2ccc(CN3CC[C@H](N(C)C)C3)c(C(F)(F)F)c2)cc1Nc1nccc(-c2cncnc2)n1 [bafetinib]
How it was run: as §1

[2] = compound: Cc1cccc(CC(=O)N2CCc3c2ccc(-c2cn(C)c4ncnc(N)c24)c3F)n1
How it was run: as §1

Measured: log2 fold change

TPX2 (UniProt Q9ULW0)
inactive: lapatinib 0.008 | pictilisib 0.032 | crizotinib 0.023 | [1] 0.01 | duvelisib 0.002 | gandotinib 0.04 | tozasertib -0.003 | doramapimod 0.049 | bafetinib -0.023 | [2] -0.011

TUBB4A (UniProt M0QYM7)
active: [1] -1.05
inactive: lapatinib -0.009 | pictilisib -0.067 | crizotinib -0.176 | gandotinib 0.39 | tozasertib 0.138 | doramapimod 0.116 | bafetinib -0.516 | [2] 0.42

TCF20 (UniProt Q9UGU0)
inactive: lapatinib -0.049 | pictilisib -0.034 | crizotinib 0.019 | [1] 0.011 | duvelisib 0.094 | gandotinib 0.108 | doramapimod -0.032 | bafetinib -0.001 | [2] -0.005

TGFBRAP1 (UniProt Q8WUH2)
inactive: lapatinib -0.029 | pictilisib -0.021 | crizotinib -0.034 | [1] -0.001 | duvelisib -0.03 | gandotinib -0.138 | tozasertib 0.052 | doramapimod 0.028 | bafetinib -0.056 | [2] -0.007

TPM1 isoform 4 (UniProt P09493)
inactive: lapatinib 0.032 | pictilisib -0.051 | crizotinib 0.001 | [1] 0.061 | duvelisib -0.029 | gandotinib -0.142 | tozasertib 0.013 | doramapimod 0.012 | bafetinib 0.011 | [2] -0.142

TMEM87B (UniProt Q96K49)
inactive: lapatinib -0.044 | pictilisib 0.147 | crizotinib -0.017 | [1] 0.004 | duvelisib 0.039 | gandotinib -0.077 | tozasertib 0.068 | doramapimod 0.026 | bafetinib 0.126 | [2] 0

TLE3 isoform 4 (UniProt Q04726)
inactive: lapatinib -0.01 | pictilisib 0.008 | crizotinib 0.003 | [1] 0.004 | duvelisib -0.015 | gandotinib 0 | tozasertib -0.029 | doramapimod -0.016 | bafetinib 0.1 | [2] -0.048

TFAP4 (UniProt Q01664)
Sequence of UniProt Q01664 (Q01664 whole entry, looked up): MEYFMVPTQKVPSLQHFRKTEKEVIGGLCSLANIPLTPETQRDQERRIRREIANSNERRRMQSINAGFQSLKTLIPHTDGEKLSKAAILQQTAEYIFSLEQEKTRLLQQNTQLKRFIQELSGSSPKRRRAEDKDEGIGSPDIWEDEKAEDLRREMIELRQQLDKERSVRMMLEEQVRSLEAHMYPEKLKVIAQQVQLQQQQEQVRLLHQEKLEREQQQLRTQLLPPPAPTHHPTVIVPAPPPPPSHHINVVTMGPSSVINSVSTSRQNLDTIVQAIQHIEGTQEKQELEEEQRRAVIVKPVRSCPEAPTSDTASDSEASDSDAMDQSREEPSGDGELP
inactive: lapatinib -0.05 | pictilisib 0.022 | crizotinib 0.009 | gandotinib 0.033 | tozasertib -0.05 | doramapimod 0.017 | bafetinib -0.214 | [2] -0.217
active: [1] 0.477

TASP1 (UniProt Q9H6P5)
inactive: lapatinib 0.009 | pictilisib -0.217 | crizotinib -0.086 | duvelisib 0 | tozasertib -0.002 | doramapimod 0.053 | bafetinib -0.235

TMOD1 (UniProt P28289)
inactive: lapatinib 0 | pictilisib -0.032 | crizotinib -0.011 | [1] 0.039 | duvelisib -0.008 | gandotinib -0.059 | tozasertib 0.026 | doramapimod 0.019 | bafetinib -0.004 | [2] -0.029

UBR4 isoform 4 (UniProt Q5T4S7)
inactive: lapatinib 0.146 | duvelisib -0.143 | tozasertib 0.079

TTC37 (UniProt Q6PGP7)
inactive: lapatinib -0.157 | pictilisib -0.03 | crizotinib -0.202 | duvelisib 0.096 | doramapimod 0.069 | bafetinib -0.26

TCF3 (UniProt X6REB3)
inactive: [1] -0.081 | gandotinib 0.269 | [2] 0.105

TRAF7 (UniProt Q6Q0C0)
inactive: crizotinib -0.01 | [1] -0.241 | duvelisib -0.029 | gandotinib -0.128 | tozasertib 0.124 | doramapimod 0.122 | [2] 0.127

UBAP2L isoform 1 (UniProt Q14157)
Sequence of UniProt Q14157 (Q14157 whole entry, looked up): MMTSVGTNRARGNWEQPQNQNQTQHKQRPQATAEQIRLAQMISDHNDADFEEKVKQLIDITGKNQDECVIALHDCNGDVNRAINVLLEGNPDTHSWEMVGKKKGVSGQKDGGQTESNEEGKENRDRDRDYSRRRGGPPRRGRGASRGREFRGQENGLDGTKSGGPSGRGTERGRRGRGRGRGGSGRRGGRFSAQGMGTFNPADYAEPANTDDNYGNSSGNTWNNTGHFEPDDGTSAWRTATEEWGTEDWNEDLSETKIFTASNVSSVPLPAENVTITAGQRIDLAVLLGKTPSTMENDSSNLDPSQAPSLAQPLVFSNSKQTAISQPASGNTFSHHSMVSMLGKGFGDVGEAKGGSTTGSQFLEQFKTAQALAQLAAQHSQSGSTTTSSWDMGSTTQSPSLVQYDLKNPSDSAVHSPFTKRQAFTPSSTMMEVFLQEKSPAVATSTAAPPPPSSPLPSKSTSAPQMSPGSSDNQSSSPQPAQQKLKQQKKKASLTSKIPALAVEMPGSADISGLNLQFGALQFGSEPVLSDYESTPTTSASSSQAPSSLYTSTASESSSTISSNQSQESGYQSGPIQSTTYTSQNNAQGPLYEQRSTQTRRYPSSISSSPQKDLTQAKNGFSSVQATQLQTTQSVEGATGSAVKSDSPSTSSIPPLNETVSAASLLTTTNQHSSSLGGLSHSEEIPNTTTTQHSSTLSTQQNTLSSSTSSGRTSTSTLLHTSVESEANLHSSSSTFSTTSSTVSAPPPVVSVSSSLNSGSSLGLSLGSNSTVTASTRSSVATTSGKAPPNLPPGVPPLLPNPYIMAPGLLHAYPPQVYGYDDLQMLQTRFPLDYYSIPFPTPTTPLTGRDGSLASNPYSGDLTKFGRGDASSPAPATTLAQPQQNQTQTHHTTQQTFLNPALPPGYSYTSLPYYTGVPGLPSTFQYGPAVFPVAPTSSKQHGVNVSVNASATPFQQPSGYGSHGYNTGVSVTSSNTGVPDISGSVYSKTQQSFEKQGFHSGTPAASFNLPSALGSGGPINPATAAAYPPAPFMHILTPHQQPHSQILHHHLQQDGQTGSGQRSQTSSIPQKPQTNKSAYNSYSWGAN
inactive: pictilisib -0.116 | crizotinib 0.376 | doramapimod -0.26 | bafetinib 0.56

TFPT (UniProt P0C1Z6)
inactive: lapatinib -0.004 | pictilisib 0.032 | duvelisib -0.005 | bafetinib -0.004

TUBA4A (UniProt C9JQ00)
inactive: pictilisib -0.2 | [1] -0.094 | gandotinib -0.142 | bafetinib -0.368 | [2] 0.228

UBAP2, A0A0D9SFI5
inactive: crizotinib -0.037 | doramapimod -0.056

TJP1 (UniProt H0Y3R8)
inactive: [1] 0.068 | gandotinib -0.057 | [2] -0.063

UBL5 (UniProt Q9BZL1)
Sequence of UniProt Q9BZL1 (Q9BZL1 whole entry, looked up): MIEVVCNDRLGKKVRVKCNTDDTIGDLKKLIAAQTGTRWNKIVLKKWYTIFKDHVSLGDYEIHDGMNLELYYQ
inactive: pictilisib -0.036 | crizotinib 0.072 | [1] -0.194 | duvelisib -0.042 | gandotinib 0.042 | tozasertib 0.138 | doramapimod 0.013 | bafetinib -0.034 | [2] 0.104

UBIAD1 (UniProt Q9Y5Z9)
inactive: lapatinib 0.031 | crizotinib -0.048 | [1] 0.036 | duvelisib -0.054 | gandotinib 0 | tozasertib -0.024 | doramapimod -0.014 | [2] 0.016

U2AF1L5 (UniProt P0DN76)
active: [1] -0.904
inactive: lapatinib 0.091 | duvelisib 0.021 | gandotinib 0.114 | tozasertib 0.207 | [2] 0.342

TNKS (UniProt O95271)
inactive: lapatinib -0.085 | crizotinib -0.031 | duvelisib -0.027 | gandotinib 0.038 | tozasertib 0.073 | doramapimod -0.013 | [2] 0.107
active: [1] -0.302

TMC1 (UniProt Q8TDI8)
Sequence of UniProt Q8TDI8 (Q8TDI8 whole entry, looked up): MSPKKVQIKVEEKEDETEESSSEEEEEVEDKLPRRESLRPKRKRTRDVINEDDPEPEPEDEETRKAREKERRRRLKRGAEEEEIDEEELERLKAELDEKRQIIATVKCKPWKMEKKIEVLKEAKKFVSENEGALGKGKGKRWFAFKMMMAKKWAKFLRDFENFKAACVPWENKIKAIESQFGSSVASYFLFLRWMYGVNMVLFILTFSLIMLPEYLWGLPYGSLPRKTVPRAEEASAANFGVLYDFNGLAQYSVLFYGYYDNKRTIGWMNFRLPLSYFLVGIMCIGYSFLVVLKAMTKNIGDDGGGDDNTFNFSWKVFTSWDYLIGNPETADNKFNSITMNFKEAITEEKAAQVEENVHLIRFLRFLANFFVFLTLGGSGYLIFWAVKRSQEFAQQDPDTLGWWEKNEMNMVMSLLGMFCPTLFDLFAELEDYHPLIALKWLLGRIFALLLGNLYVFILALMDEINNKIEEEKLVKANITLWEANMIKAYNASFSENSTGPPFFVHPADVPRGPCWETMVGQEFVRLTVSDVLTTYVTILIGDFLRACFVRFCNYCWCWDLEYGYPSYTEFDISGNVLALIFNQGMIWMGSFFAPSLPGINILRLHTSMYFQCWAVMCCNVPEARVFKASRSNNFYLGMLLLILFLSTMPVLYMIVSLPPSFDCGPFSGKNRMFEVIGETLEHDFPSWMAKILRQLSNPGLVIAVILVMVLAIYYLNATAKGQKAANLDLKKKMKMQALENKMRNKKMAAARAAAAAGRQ
inactive: lapatinib -0.134 | crizotinib -0.262 | tozasertib 0.074 | doramapimod 0.252

UBN1 (UniProt Q9NPG3)
inactive: lapatinib -0.187 | crizotinib -0.042 | [1] -0.057 | duvelisib -0.092 | gandotinib 0.215 | tozasertib 0.069 | doramapimod -0.256 | [2] 0.308

TPM3 isoform 3 (UniProt P06753)
inactive: lapatinib -0.009 | crizotinib 0.095 | duvelisib 0.011 | gandotinib 0.176 | tozasertib 0.143 | doramapimod 0.027 | [2] 0.202
active: [1] -0.411

TK1 (UniProt K7ERV3)
active: tozasertib 0.319
inactive: pictilisib -0.144 | crizotinib 0.075 | [1] -0.07 | duvelisib -0.021 | gandotinib 0.04 | doramapimod 0.041 | bafetinib -0.181 | [2] 0.01

TGFBR1 isoform 2 (UniProt P36897)
inactive: duvelisib -0.004 | tozasertib 0.022

TCF3 isoform 2 (UniProt P15923)
inactive: crizotinib -0.048 | doramapimod 0.092

TEDC1 (UniProt Q86SX3)
inactive: lapatinib -0.064 | crizotinib -0.078 | duvelisib 0.159 | tozasertib -0.103 | doramapimod 0.009

TRIM3 (UniProt O75382)
inactive: lapatinib 0.009 | tozasertib -0.056

TLK2 isoform 3 (UniProt Q86UE8)
inactive: [1] 0.012 | gandotinib 0.009 | [2] -0.101

TEC (UniProt P42680)
inactive: lapatinib 0.007 | tozasertib -0.198

TMEM132A isoform 2 (UniProt Q24JP5)
inactive: lapatinib -0.172 | crizotinib -0.237 | [1] -0.084 | gandotinib 0.077 | tozasertib 0.042 | doramapimod -0.163 | [2] 0.002

TM2D3 (UniProt Q9BRN9)
Sequence of UniProt Q9BRN9 (Q9BRN9 whole entry, looked up): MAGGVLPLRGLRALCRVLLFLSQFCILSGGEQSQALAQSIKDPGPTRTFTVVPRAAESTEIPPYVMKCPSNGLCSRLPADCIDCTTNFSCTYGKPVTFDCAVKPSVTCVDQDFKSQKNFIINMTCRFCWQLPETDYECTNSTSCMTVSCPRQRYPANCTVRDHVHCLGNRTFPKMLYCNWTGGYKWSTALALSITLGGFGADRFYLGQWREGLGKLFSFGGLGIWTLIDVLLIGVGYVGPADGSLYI
active: [1] -0.836
inactive: pictilisib 0.069 | gandotinib 0.329 | tozasertib -0.075 | bafetinib 0.048 | [2] 0.348

TCF4 (UniProt P15884)
Sequence of UniProt P15884 (P15884 whole entry, looked up): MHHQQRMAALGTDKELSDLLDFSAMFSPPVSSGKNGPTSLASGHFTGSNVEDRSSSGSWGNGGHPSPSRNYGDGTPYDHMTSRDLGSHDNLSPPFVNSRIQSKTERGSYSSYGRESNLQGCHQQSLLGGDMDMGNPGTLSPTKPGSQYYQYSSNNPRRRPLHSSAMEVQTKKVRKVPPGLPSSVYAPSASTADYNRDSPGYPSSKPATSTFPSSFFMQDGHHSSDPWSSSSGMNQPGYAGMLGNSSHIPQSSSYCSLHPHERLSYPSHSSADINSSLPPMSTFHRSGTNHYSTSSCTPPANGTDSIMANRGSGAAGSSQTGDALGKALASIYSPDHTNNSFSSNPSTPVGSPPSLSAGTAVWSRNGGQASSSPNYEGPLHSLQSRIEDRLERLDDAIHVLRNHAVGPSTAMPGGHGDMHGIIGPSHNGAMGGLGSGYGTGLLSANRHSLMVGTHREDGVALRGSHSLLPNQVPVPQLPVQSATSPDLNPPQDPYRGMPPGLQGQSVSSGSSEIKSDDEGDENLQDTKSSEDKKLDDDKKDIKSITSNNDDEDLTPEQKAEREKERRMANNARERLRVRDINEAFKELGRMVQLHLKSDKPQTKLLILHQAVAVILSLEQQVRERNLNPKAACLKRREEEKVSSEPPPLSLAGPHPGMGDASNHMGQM
inactive: lapatinib -0.212 | crizotinib 0.128 | [1] 0.039 | duvelisib 0.039 | gandotinib -0.022 | tozasertib -0.044 | doramapimod -0.099 | [2] 0

UBXN2B (UniProt Q14CS0)
inactive: lapatinib -0.226 | pictilisib -0.036 | [1] -0.01 | duvelisib 0.07 | gandotinib 0.213 | tozasertib 0.027 | bafetinib 0.003 | [2] -0.005

TFPI isoform 2 (UniProt P10646)
inactive: crizotinib 0.045 | doramapimod -0.121

TRPM4 (UniProt Q8TD43)
Sequence of UniProt Q8TD43 (Q8TD43 whole entry, looked up): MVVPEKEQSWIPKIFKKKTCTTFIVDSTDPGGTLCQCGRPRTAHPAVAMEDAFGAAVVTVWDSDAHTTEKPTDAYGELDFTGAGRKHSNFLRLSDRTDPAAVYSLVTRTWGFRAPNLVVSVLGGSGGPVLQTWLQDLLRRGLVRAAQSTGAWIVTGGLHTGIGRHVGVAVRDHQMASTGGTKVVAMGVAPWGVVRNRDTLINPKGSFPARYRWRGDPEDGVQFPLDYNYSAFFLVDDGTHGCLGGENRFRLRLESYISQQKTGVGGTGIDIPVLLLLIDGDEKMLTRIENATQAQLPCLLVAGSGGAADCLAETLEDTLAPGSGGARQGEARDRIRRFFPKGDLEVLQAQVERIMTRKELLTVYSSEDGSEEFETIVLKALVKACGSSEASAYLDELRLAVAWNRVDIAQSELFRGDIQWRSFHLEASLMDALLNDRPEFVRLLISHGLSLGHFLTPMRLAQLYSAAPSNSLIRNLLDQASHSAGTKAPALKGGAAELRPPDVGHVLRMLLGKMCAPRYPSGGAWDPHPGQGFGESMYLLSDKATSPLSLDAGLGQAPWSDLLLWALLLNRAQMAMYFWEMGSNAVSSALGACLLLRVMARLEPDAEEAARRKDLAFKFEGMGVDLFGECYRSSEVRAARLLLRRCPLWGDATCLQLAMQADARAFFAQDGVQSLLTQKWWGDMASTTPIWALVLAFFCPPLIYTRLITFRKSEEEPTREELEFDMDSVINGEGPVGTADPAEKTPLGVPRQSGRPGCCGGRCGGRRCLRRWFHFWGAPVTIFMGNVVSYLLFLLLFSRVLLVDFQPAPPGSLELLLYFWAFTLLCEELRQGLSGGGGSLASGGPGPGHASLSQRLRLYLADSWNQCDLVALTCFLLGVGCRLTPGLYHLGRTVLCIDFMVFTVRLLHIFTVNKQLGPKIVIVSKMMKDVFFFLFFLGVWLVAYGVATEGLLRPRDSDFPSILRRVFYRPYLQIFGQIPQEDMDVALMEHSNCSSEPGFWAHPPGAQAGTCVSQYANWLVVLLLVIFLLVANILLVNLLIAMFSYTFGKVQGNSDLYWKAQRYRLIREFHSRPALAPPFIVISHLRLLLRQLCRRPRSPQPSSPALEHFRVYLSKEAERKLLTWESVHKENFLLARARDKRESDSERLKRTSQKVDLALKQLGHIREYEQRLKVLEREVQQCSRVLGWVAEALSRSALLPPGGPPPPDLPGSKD
active: [1] -0.654
inactive: pictilisib -0.085 | crizotinib 0.055 | duvelisib 0.042 | gandotinib 0.088 | doramapimod -0.111 | bafetinib -0.02 | [2] 0.25

UCP2 (UniProt P55851)
active: crizotinib -0.441
inactive: doramapimod -0.141

TPD52L2 isoform 3 (UniProt O43399)
Sequence of UniProt O43399 (O43399 whole entry, looked up): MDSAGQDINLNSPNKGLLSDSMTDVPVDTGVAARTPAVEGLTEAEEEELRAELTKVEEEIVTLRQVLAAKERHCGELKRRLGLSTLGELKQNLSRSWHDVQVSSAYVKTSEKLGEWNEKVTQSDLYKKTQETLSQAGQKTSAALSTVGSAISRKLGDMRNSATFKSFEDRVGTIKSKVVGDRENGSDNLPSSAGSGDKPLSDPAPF
inactive: pictilisib -0.112 | [1] -0.155 | gandotinib 0.377 | bafetinib -0.102 | [2] -0.124

TSPAN3 (UniProt O60637)
Sequence of UniProt O60637 (O60637 whole entry, looked up): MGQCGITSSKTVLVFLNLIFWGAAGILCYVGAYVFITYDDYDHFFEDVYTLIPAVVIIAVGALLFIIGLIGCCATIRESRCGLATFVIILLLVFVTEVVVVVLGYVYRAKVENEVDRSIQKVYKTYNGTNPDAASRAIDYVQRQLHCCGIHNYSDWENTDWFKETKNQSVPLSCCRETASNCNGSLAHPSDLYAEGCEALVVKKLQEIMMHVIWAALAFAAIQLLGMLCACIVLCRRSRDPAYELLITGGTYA
active: [1] 0.513
inactive: lapatinib -0.013 | duvelisib -0.058 | gandotinib -0.163 | tozasertib -0.01 | [2] -0.342

TUBAL3 (UniProt A6NHL2)
active: [2] 0.567
inactive: lapatinib -0.07 | pictilisib -0.034 | [1] -0.434 | duvelisib -0.001 | gandotinib 0.312 | tozasertib 0.09 | bafetinib -0.232

TJP1 (UniProt G3V1L9)
inactive: pictilisib 0.157 | crizotinib 0.068 | [1] 0.027 | duvelisib -0.042 | gandotinib 0.071 | doramapimod -0.209 | bafetinib -0.047 | [2] 0.059

TMPO isoform 2 (UniProt P42167)
inactive: pictilisib 0.04 | duvelisib -0.041 | tozasertib -0.029 | bafetinib -0.026

UBAP2L (UniProt F8W726)
inactive: lapatinib -0.15 | crizotinib 0.098 | doramapimod -0.068

TMEM154 (UniProt Q6P9G4)
inactive: crizotinib 0.035 | duvelisib 0.039 | tozasertib 0.03 | doramapimod -0.146
